In PubChem BioAssay (NCI):
This is part of a sample that, as a whole, favours compounds with a hit. Of some 83,000 tested, about 20% had one in any assay.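 The test compound was applied at a single concentration to cells in 96-well plates for 48 hours, and percent growth was recorded.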 Values without a mark were called inactive. The source made the active and inactive calls. The calls were made as follows: active = growth percent below 10; inactive = the rest.

tested on: HL-60(TB) leukemia; experiment: NCI-60 one-dose screen, 48 h (100 = growth as untreated, 0 = no growth, -100 = all killed); settings: 10 µM unless noted

Structure (SMILES)	growth
CS(=O)(=O)Nc1cc(-c2ccc3ncnc(N4CCc5cc(F)c(Cl)cc54)c3c2)cnc1Cl	14.3%
COc1ccc(CCC2c3c(cc4c(c3OC)OCO4)CCN2C)cc1 (stereo not given)	-37.5% (active)
C#CCCCNCCNc1ccnc2cc(Cl)ccc12	46.8%
N#CC1=C(c2ccco2)Nc2c(c(-c3ccccc3)nn2-c2ccccc2)C12C(=O)Nc1ccc(Br)cc12 (stereo not given)	51.1%
CC(C)C(C(=O)O)n1c(O)c(/C=C2/C=c3cc4c(cc3=NC2=O)OCO4)sc1=S (stereo not given)	105%
Cc1ccc(Cc2cnc(NC(=O)c3ccc(/C=C4\SC(=S)N(C)C4=O)cc3)s2)cc1	18%
O=c1[nH]c2ccc(Cl)cc2cc1CSc1ccc(Nc2nccc(-c3ccc4ccccc4c3)n2)cc1	91.4%
COc1ccc2nc(Nc3cccc(NC(=O)c4ccc(CN5CCN(C)CC5)c(C(F)(F)F)c4)c3)ccc2c1	-47.8% (active)
O=c1oc2ccc(-c3ccc(F)cc3F)cc2c(=O)n1-c1ccc(F)c(Cl)c1	-40.3% (active)
C=C[C@@]12CN3CC[C@]1(O)[C@@](C(=O)OC)(CO2)c1[nH]c2ccccc2c1C3	20.5%
O=C(NC(=S)N1CCN(c2ncnc3c2cnn3-c2ccccc2)CC1)c1ccc(F)cc1	64.8%
O=C(COc1ccc(NC(=O)Nc2ccccc2)cc1)N=Nc1c(O)[nH]c2ccc([N+](=O)[O-])cc12	23.4%
COc1ccc2[nH]c(O)c(N=NC(=O)c3ccc4nc(-c5ccc(Cl)cc5)[nH]c4c3)c2c1	88.5%
O=C(c1ccc(OCCN2CCOCC2)cc1)C1[C@H](c2ccc(Cl)cc2)[C@@H](c2ccccc2)NC12C(=O)Nc1ccc(Br)cc12 (stereo not given in full)	-28.5% (active)
COc1cc(C2CC(c3ccccc3)=Nc3c(N)nc(N)nc3N2)ccc1Oc1nc(Nc2ccc(F)cc2)nc(N(C)C)n1 (stereo not given)	26.1%
O=C(CNc1nc(-c2ccccc2)cs1)Nc1ccc([N+](=O)[O-])cc1	5.69% (active)
CN(C)CCn1c2ccccc2c2nc3cc(C(F)(F)F)ccc3nc21	24.7%
C#CCOc1cc(N(CC)CC)ccc1C(C(=O)NC(C)(C)C)N(C(=O)C1CCc2cc(F)ccc2O1)c1ccc(F)cc1 (stereo not given)	3.9% (active)
CONC[C@]1(C)C=C2C(=O)[C@](C)(O)C3(CC3)C(C)=C2[C@H]1O	-29.3% (active)
CN1C(=O)N(C)C2SC(N/N=C/c3ccccc3)=NC21 (stereo not given)	8.73% (active)

Structure (SMILES)	growth
CN(C)CCCNC(=O)c1cc(NC(=O)c2cc(NC(=O)c3ccc(C#Cc4ccccc4)cc3)cn2C)cn1C	-69.6% (active)
CC(=O)Nc1cccc(Nc2nccc(N[C@@H](C)c3ccccc3)n2)c1	5.18% (active)
CN1CCc2c(sc3ncnc(N/N=C/c4cccc(Cl)c4Cl)c23)C1	-50.9% (active)
COc1cc2nc(SCc3ccccc3)n(-c3ccc(Cl)cc3)c(=O)c2cc1OC	34.8%
COc1cc(C2C(C(=O)OCc3ccccc3)=C(C)Nc3nc4ccccc4n32)cc(OC)c1OC (stereo not given)	16.1%
C[C@@H]1CN(c2ccc3ncc(C#Cc4cncc(C(=O)Nc5ccc(CN6CCN(C)CC6)c(C(F)(F)F)c5)c4)n3n2)C[C@@H](C)O1	-53.6% (active)
CNS(=O)(=O)N1CCc2c(Br)c3c(c(OC)c2C1CCc1ccccc1)OCO3 (stereo not given)	-36.1% (active)
N#C/C(=C\c1ccc(N(c2ccccc2)c2ccccc2)cc1)C(N)=O	68.7%
CCCCCCCCCCCCCCCCCCCC(=O)NCCc1c[nH]c2ccc(O)cc12	52.8%
O=c1c2ccccc2nc(COc2ccccc2)n1/N=C/c1ccc(N2CCOCC2)cc1	100%
COc1ccc(Nc2nc(N)n(Cc3cccc(Br)c3)n2)cc1	-11.4% (active)
Cn1cc(-c2nnc(N)nc2-c2c[nH]c3ccc(F)cc23)c2cc(Br)cnc21	47.1%
O=C(CN1CCN(c2ncnc3c2cnn3-c2ccccc2)CC1)Nc1ccc(Cl)cc1	58.6%
COc1ccccc1C(=O)NN1C(=O)/C(=C/C2=Cc3ccccc3OC2)SC1=S	97.2%
O=C(CNc1nc(-c2ccccc2)cs1)Nc1ccc([N+](=O)[O-])cc1Cl	21.9%
CN(C)c1ccnc(CNCCSC2(c3ccc(C(F)(F)F)cc3)c3ccccc3C=Cc3ccccc32)c1	-34.1% (active)
CCN(C(=O)CN1C(=O)/C(=C/c2ccco2)SC1=S)C1CCS(=O)(=O)C1 (stereo not given)	92.4%
O=C(Nc1ccccc1)N1CCN(c2cc(-c3cn(-c4ccccc4)nc3-c3cccc(O)c3)ccn2)CC1	23.3%
Cn1cc(-c2cc(N)n3nc(-c4c[nH]c5ccc(F)cc45)cc3n2)c2cc(Br)cnc21	33.2%
O=C(N=Nc1c(O)[nH]c2ccc([N+](=O)[O-])cc12)c1ccc2nc(-c3ccccc3)[nH]c2c1	84.7%
